Active and inactive are the calls of the source. Rule for the calls: active = hit-call score of the fitted dose curve at least 0.9, where 1 is the maximum; inactive = score below 0.9.
These molecules were tested on Cyclin Dependent Kinase Inhibitor 1A (CDKN1A), CDKN1A (gene 1026) (assay: LTEA_HepaRG_CDKN1A: Life Technologies and Expression Analysis (LTEA) Assay for Cyclin Dependent Kinase Inhibitor 1A (CDKN1A) using HepaRG (AID 2283450)). Details: mRNA level, 48 h; actives raise or lower the signal.
Method: LTEA_HepaRG is a cell based, multiplexed-readout assay that uses HepaRG, a human liver cell line, with measurements taken at 48 hours after chemical dosing on a 96-well plate.LTEA_HepaRG_CDKN1A is one of 102 assay component(s) measured in the LTEA HepaRG cell culture assay. It is a marker of Cell proliferation, survival, death.Data from the assay component LTEA_HepaRG_CDKN1A was analyzed into 1 endpoint. This assay endpoint, LTEA_HepaRG_CDKN1A, was analyzed with bidirectional fitting relative to DMSO as the negative control and baseline of activity. Using a type of inducible reporter, measures of mRNA induction for gain or loss-of-signal activity can be used to understand regulation of transcription factor activity. To generalize the intended target to other relatable targets, this assay endpoint is annotated to the cell cycle intended target family, where the subfamily is Cell proliferation, survival, death.
A total of 1060 chemcials from the ToxCast library were tested in eight-point concentration-response experiments. Cell culture and cytotoxicity assays were conducted at Thermo Fisher Scientific's Custom Services facility (Madison, WI). A single lot of human HepaRG cells (Thermo Fisher Scientific, Frederick, MD) was used for the cell culture experiments. 96-well format collagen type I coated plates of human HepaRG cells were prepared using established methods. Briefly, cryopreserved HepaRG cells were thawed, plated at a density of approximately 100,000 cells/well in HepaRG Thaw, Plate, and General Purpose media (HPRG770, Thermo Fisher Scientific), and incubated for 48 hours. 0.5% DMSO was selected as vehicle control to balance the requisite need of DMSO in HepaRG cultures to maintain differentiation (for example, baseline metabolism, proportions of hepatocytes vs. cholangiocytes), while enabling further hepatic receptor pathway activation (for example, PXR and CAR) in response to chemical exposure. 48 hours after plating, the culture medium was replaced with HepaRG Serum-Free Incudtion Media. Cells were exposed to each test chemical in duplicate and maintained in CO2 incubators for another 48 hours. Chemical plates were thawed to room temperature and 200x concentrations of treatment groups were prepared. 8-point conentration-reponse curves were made with the highest exposure at 100 uM, followed by half-log dilutions, all in 0.5% DMSO. Each test plate contained variouse controls, induction positive controls (1mM phenobarbital), cytotoxicity positive controls ([…] aflatoxin B1), vehicle controls (0.5% DMSO), and total lysis controls (0.5% DMSO). Cell morphology images were taken using an Essen IncuCyte FLR automated microscope, with six 96-well plates imaged in about 24 minutes. Images were captured and exported and JPEG files. Spent culture media was transfered to black-well plates for the LDH assay, and remaining media was sorted at -80 C for later use. Cells were treated with RLT buffer and frozen until shipped for gene expression analysis. Total RNA was isolated from the cell suspension in 75 uL of Buffer RLT (Qiagen, Germantown, MD 20874) by Quintiles/Expression Analysis (Durham, NC) using a custom isolation procedure. Total RNA from each plate well was transferred to a preamplification plate. Fluidigm's 96.96 Dynamic ArrayTM (Fluidigm, Amsterdam, the Netherlands) technology was used for gene expression analyses by quantitative reverse transcription polymerase chain reaction (qRT-PCR, performed by Quintiles/Expression Analysis, Durham, NC)89. Standard TaqManTM Assays (Applied Biosystems/ThermoFisher Scientific, Foster City, CA) were used to assess the expression of 93 genes selected based on their selectivity and sensitivity to important hepatic receptors known to be modulated by environmental chemicals; importance in human hepatocyte functionality; and hepatotoxicity. […]

outcome, inactive:
Cc1cn([C@H]2C[C@H](N=[N+]=[N-])[C@@H](CO)O2)c(=O)[nH]c1=O
O=c1c(-c2ccc(O)cc2)coc2cc(O)cc(O)c12
O=C1CCC(C2CCCCC2)CC1
O=CCCCC=O
CC(C)(C)c1csc(-c2cc3cc(OCc4ccccc4CC(=O)O)ccc3o2)n1
Cc1cccc2ccccc12
COc1ccc2cc(S(=O)(=O)N[C@H](CC(=O)N[C@H](Cc3ccc(CN4[C@H](C)CCC[C@@H]4C)cc3)C(=O)N(C)C(C)C)c3ccc4c(c3)OCO4)ccc2c1
CCN(CC)C(=O)c1cc(S(=O)(=O)Cc2ccccc2)c(N2CCC(c3ccccc3)CC2)cc1N(CC)CCN(C)C
Cc1oc2c(NC(=O)c3c(Cl)cccc3Cl)cccc2c1C(C)(C)O
CC/C(=C(/CC)c1ccc(O)cc1)c1ccc(O)cc1
c1ccc2n[nH]nc2c1
Oc1ccc2ccccc2c1
CCCCCCCC[Si](OCC)(OCC)OCC
CCO[Si](CCCNC(N)=O)(OCC)OCC
CCCC(=O)OCCC(C)C
O=C(O)c1ccccc1-n1cc(C(=O)O)c(=O)c2cc(Nc3c(F)cc(F)cc3Cl)c(Cl)cc21
O=C=NCCCCCCN=C=O
NCc1cccc(C2CCN(C(=O)c3ccc(C#Cc4ccccc4F)o3)CC2)c1
O=C(OCCCCCCOC(=O)c1ccccc1)c1ccccc1
Cc1occc1C(=O)Nc1ccc(C(=O)N2CCC(F)(F)/C(=C\C(=O)N3CCC(N4CCCCC4)CC3)c3ccccc32)cc1
CC(O)CC(C)(C)O (stereo not given)
CN1C(=O)CC[C@H]1c1cccnc1
CCOC(=O)O[C@H](C)OC(=O)c1ccc2c(c1)cc(C(=O)NC1CCN(C(C)C)CC1)n2Cc1cc(-c2ccc(Cl)s2)on1
CCCCCc1ccc(N)cc1
CN(C[C@@H](CC[N+]12CCC(C3CCCCC3)(CC1)CC2)c1ccc(Cl)c(Cl)c1)C(=O)c1cc(C(F)(F)F)cc(C(F)(F)F)c1
Cc1cc2c(cc1C(F)(F)F)N(C(=O)Nc1ccc(Oc3cccnc3C)nc1)CC2
O=C1c2ccccc2C(=O)N1CCc1noc(-c2ccc(CN3CCCCCC3)s2)n1
CCCOC(=O)c1cc(O)c(O)c(O)c1
COc1cccc([C@H](O)C2CCN(CCc3ccc(F)cc3)CC2)c1OC
NC(=O)c1nc(-c2cccc(-c3cc(F)ccc3OCC(F)(F)C(F)(F)F)c2)n[nH]1
c1ccc2ccccc2c1
COCC(C)OCC(C)OCC(C)O (stereo not given)
O=C(O)c1ccccc1C(=O)OCc1ccccc1

AC50, active:
CC(=O)N1CCN(c2ccc(OC[C@H]3CO[C@](Cn4ccnc4)(c4ccc(Cl)cc4Cl)O3)cc2)CC1 12.3 µM
CN(C)C(=O)C1(N2CCCCC2)CCN(CC[C@@]2(c3ccc(Cl)c(Cl)c3)CN(C(=O)c3ccccc3)CCO2)CC1 84.3 µM
Cc1cc(F)ccc1-c1cc(N2CC[C@@H](O)[C@H]2CO)ncc1N(C)C(=O)C(C)(C)c1cc(C(F)(F)F)cc(C(F)(F)F)c1 12.3 µM
c1ccc(C[n+]2cccc3ccccc32)cc1 50 µM
CC(C)(C)c1cc(/C=C2\SC(N)=NC2=O)cc(C(C)(C)C)c1O 22.2 µM
O=C(O)Cc1cc(I)c(Oc2ccc(O)c(I)c2)c(I)c1 82.7 µM
CCN(Cc1cccnc1)C(=O)c1cccc(Cl)c1[C@]1(C)C(=O)N(Cc2ccc(OC)cc2OC)c2ccc(Cl)cc21 11.6 µM
